GDH-TPI inh: GDH-TPI coupling enzyme inhibitors, primary screen, artefact control for M. tuberculosis FBA inhibitor project, biochemical, absorbance, full deck | GDH-TPI coupled enzyme counterscreen, NADH absorbance | inhibition, % at 4.8 µM | 360,000 tested, 1.2% active; in the data active = inhibition above about 30%;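 note: 0% = DMSO wells and 100% = wells lacking the enzyme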
BoNT A protease: BoNT/A light chain protease inhibitors, primary screen, biochemical, flow cytometry, MLPCN library | Botulinum neurotoxin type A light chain protease (Clostridium botulinum A str. ATCC 3502) | multiplex microsphere protease substrate cleavage | inhibition, % at 10 µM | 360,000 tested, 0.17% active | AID 588499, 2011; note: plate controls were buffer without enzyme for full effect and enzyme alone for no effect
Mtb FBA inh: Mtb FBA enzyme inhibitors, primary screen, biochemical, fluorescence, strain H37Rv. inhibition, % at 1 µM. 360,000 tested, 2.3% active. purified M. tuberculosis FBA, fluorescence read-out. Fructose-bisphosphate aldolase (Mycobacterium tuberculosis (strain ATCC 25618 / H37Rv)), …; in the data active = inhibition above about 27%;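 note: 0% = vehicle and 100% = reference inhibitor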
Target sequence (P9WQA3 whole entry, looked up): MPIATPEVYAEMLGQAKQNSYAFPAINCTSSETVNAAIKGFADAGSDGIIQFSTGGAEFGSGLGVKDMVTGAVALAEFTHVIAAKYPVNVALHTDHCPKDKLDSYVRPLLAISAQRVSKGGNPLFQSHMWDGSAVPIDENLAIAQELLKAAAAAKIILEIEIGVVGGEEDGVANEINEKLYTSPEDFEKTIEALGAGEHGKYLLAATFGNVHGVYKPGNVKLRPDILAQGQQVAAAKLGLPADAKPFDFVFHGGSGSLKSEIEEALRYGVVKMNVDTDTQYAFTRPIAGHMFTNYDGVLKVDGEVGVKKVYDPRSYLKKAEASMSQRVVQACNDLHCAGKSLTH
Anthrax LF prot: Bacillus anthracis LF protease inhibitors, primary screen, biochemical, multiplex microsphere, MLPCN library | inhibition, % at 10 µM | Lethal factor (Bacillus anthracis), P15917 | 360,000 tested, 0.12% active | multiplex microsphere protease cleavage assay; note: plate controls were buffer without enzyme for full effect and enzyme alone for no effect
Autofluor counter: compound fluorescence in toxin protease inhibitor counterscreen; compound autofluorescence counterscreen, microsphere flow cytometry; hits give high values; fluorescence intensity (test concentration not listed); 360,000 tested, 3.1% active; in the data active = fluorescence intensity above about 16000; inconclusive = no clear call, values can overlap the other calls
BoNT F protease: BoNT/F light chain protease inhibitors, primary screen, biochemical, flow cytometry, MLPCN library | Botulinum neurotoxin type F light chain protease (Clostridium botulinum) | Multiplex microsphere protease cleavage assay | inhibition, % at 10 µM | 360,000 tested, 0.22% active; in the data active = inhibition above about 35%, passing the limit was not always enough; inconclusive = no clear call, values can overlap the other calls; note: plate controls were buffer without enzyme for full effect and enzyme alone for no effect
Starred values were filed as active, the others as inactive; ? = inconclusive; . = not tested or not shown. A selection: hits, their analogues and other compounds. The true share with any hit is near 6.6%. Cut-off read from the data, not from the text of the source, unless noted: active = inhibition above about 30%; inconclusive = no clear call, values can overlap the other calls; inactive = below that.

SMILES	GDH-TPI inh	BoNT A protease	Mtb FBA inh	Anthrax LF prot	Autofluor counter	BoNT F protease
NC(=O)CNc1n[nH]c(=S)[nH]c1=O	14	0	5	2	2107	-2
Cc1ccc(S(=O)(=O)NC(=O)C2(C)CCN2C(=O)Cc2cccs2)cc1 (stereo not drawn)	8	0	1	-7	4020	-10
CCCNC(=S)N1CC2(C)CN(C(=O)C(=O)OCC)CC(C)(C1)C2=O	-2	-2	3	1	2666	-1
COc1ccccc1C(=O)NCc1ccc(-c2nc3ccccc3s2)cc1	12	1	-1	1	1958	-3
O=C(C1CCCN(S(=O)(=O)c2ccc(Br)cc2)C1)N1CCN(Cc2ccccc2)CC1 (stereo not drawn)	2	-234	2	-60	55843*	-391
Cc1ccc(C)c(NC(=O)CSc2nnc(CCCCCNC(=O)OC(C)(C)C)o2)c1	2	-8	-1	-2	26977*	-15
N#Cc1ccc(CN2CCN(C(=O)c3ccccc3)CC2)c(Cl)c1	8	?	0	-4	21609*	-7
COc1ccc(N(CC(=O)Nc2ccccc2OC)S(=O)(=O)c2ccc(NC(C)=O)cc2)cc1	31*	1	2	4	3970	?
CCCCN(CCCC)CC(O)COc1ccccc1Br (stereo not drawn)	6	0	3	-2	2157	-13
O=C(N/N=C/c1cccc(F)c1)c1c(O)c2ccccc2[nH]c1=O	2	0	-2	1	2097	0
CCN1CCCC1CN=Cc1c(O)n(-c2ccccc2)c(=O)c2ccccc12 (stereo not drawn)	15	?	13	4	27436*	4
CCC(C)NC(=O)c1c(C)cc(=O)oc1C (stereo not drawn)	20	-2	-2	0	20515*	-1
Nc1c(C(=O)NCCN2CCOCC2)c2nc3ccccc3nc2n1-c1ccccc1	28	2	149*	3	10621	1
CC(=O)Nc1sc2c(c1C(c1ccccc1Cl)N1CCN(CCO)CC1)CCCC2 (stereo not drawn)	-4	-1	0	-4	5482	-8
COc1ccc(NC(=S)NNC(=O)CNc2ccc(Cl)cc2)cc1	1	0	4	0	2096	4
O=C1/C(=C\c2ccccc2)CCc2c1[nH]c1ccccc21	24	-1	1	-1	23509*	-3
COc1ccccc1/C=N/Nc1nc(C)cc(=O)[nH]1	26	0	0	0	2987	3
Cc1ccc(S(=O)(=O)CCC(=O)OCC(=O)NC(=O)c2ccccc2)cc1	2	-154	5	-38	40297*	-244
Brc1ccc(Cn2c(-c3cncs3)nc3ccccc32)cc1	4	-1	6	5	10760	-9
COc1cccc(Nc2cc(C)nc3ccccc23)c1	21	?	0	1	20171*	0
O=c1[nH]c(SCc2ccccc2Cl)nc2c1CCC2	-12	-3	0	-2	23543*	-2
Cc1cc(=O)oc(C)c1C(=O)Nc1ccc(F)cc1	12	-4	3	12	3361	?
Cc1c(OCC(=O)NCCCN2CCCC2=O)ccc2c3c(c(=O)oc12)CCC3	7	0	19	-4	6306	-1
CC1CCCCN1CCCNc1ccc(C(CC(N)=O)NC(=O)Cc2cccc3ccccc23)cc1[N+](=O)[O-] (stereo not drawn)	-4	0	-2	-8	4053	-14
COc1ccc(-c2ccc3oc(-c4ccc(OC)cc4)c(-c4cc(OC)c(OC)c(OC)c4)c3c2)cc1	9	1	5	8	3868	-1
CN(C)C(=S)SCCn1c(N)nc(N(C)C)nc1=O	-9	?	-3	-11	4164	?
O=C(Nc1ccccc1)OCN1C(=O)c2ccccc2C1=O	6	-2	-2	-2	17484*	-6
Cc1ccc(S(=O)(=O)N2CC3(O)CN(C(=O)OC(C)C)N(C(=O)OC(C)C)CC3(OC(=O)NCc3ccco3)C2)cc1 (stereo not drawn)	0	-1	1	-4	3926	-5
O=C(NCC1CCCO1)c1cc([N+](=O)[O-])ccc1N1CCC(Cc2ccccc2)CC1 (stereo not drawn)	13	0	-6	4	4183	-10
